Experimental findings from PubChem BioAssay (NCI) are described below.

Where “and” joins values, the source holds several entries; their conditions need not be identical. Identical values can stand only once. Compounds without any hit were thinned out: in the full panel of roughly 83,000, 20% have a hit.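 Interpretation: 100, growth as untreated; towards 0, rising growth inhibition; 0, no net growth; 0 to -100, cell death. Compounds scoring below 10 were considered active.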 Calls of active or inactive are those of the source.

Among the test systems are HCT-15 colon; HT29 colon; SNB-75 CNS; SNB-19 CNS; U251 CNS; PC-3 prostate; SK-MEL-5 melanoma; UACC-62 melanoma; LOX IMVI melanoma; SK-MEL-2 melanoma; EKVX NSCLC; SN12C renal; UO-31 renal; TK-10 renal; ACHN renal; CAKI-1 renal; A498 renal; CCRF-CEM leukemia; MOLT-4 leukemia; SK-MEL-28 melanoma.
What all share (experiment): NCI-60 one-dose screen, 48 h (100 = growth as untreated, 0 = no growth, -100 = all killed)
Holding throughout (conditions): 10 µM unless noted

`Cc1ccc(S(=O)(=O)NCN2C(=O)c3ccccc3C2=O)cc1`: the growth is 99.3% (inactive) in the test with HCT-15 colon; 104% (inactive) in the test with HT29 colon; 96.9% (inactive) in the test on SNB-75 CNS; 111% (inactive) with SNB-19 CNS; 103% (inactive) with U251 CNS; 102% (inactive) with PC-3 prostate. The growth with SK-MEL-5 melanoma is 112% (inactive); with UACC-62 melanoma, 111% (inactive); in the test on LOX IMVI melanoma it was 109% (inactive); in the test on SK-MEL-2 melanoma, 106% (inactive); in the test with EKVX NSCLC it was 119% (inactive); in the test with SN12C renal, 98% (inactive). Further, the growth with UO-31 renal is 92.3% (inactive); with TK-10 renal, 108% (inactive); in the test on ACHN renal, 108% (inactive); with CAKI-1 renal, 95.1% (inactive); with A498 renal, 111% (inactive); with CCRF-CEM leukemia, 91% (inactive). Moreover, the growth in the test on MOLT-4 leukemia is 93.6% (inactive).
Consider `CCOC(=O)c1sc(N)nc1-c1ccccc1`, for which the growth was 97.3% (inactive) in the test with HCT-15 colon; 96.8% (inactive) in the test with HT29 colon; 94.7% (inactive) in the test on SNB-75 CNS; 109% (inactive) with SNB-19 CNS; 98.8% (inactive) in the test with U251 CNS; 98% (inactive) in the test on PC-3 prostate. Moreover, the growth with SK-MEL-5 melanoma was 100% (inactive); with UACC-62 melanoma it was 112% (inactive); in the test with SK-MEL-28 melanoma, 109% (inactive); with SK-MEL-2 melanoma, 95.9% (inactive); in the test on SN12C renal, 104% (inactive); in the test on TK-10 renal, 99% (inactive). The growth is 93.7% (inactive) in the test with ACHN renal; 103% (inactive) with CAKI-1 renal; 94.5% (inactive) in the test on A498 renal; 97.7% (inactive) in the test on CCRF-CEM leukemia; 96.1% (inactive) in the test with MOLT-4 leukemia.
For `CCCCCN(CCCCC)CC(O)c1cc2c(c3ccccc13)CCCC2` (configuration not stated), the growth in the test with HCT-15 colon was 52.2% (inactive) and 52.1% (inactive); with HT29 colon, 15.4% (inactive) and 16.2% (inactive); in the test on SNB-75 CNS, 86.9% (inactive) and 70.7% (inactive); in the test with SNB-19 CNS, 88.3% (inactive) and 83.6% (inactive); in the test on U251 CNS, 63% (inactive) and 62% (inactive); with PC-3 prostate it was 35.7% (inactive) and 57.9% (inactive). Also, the growth is 61.1% (inactive) and 36.3% (inactive) in the test on SK-MEL-5 melanoma; 25.4% (inactive) and 58.2% (inactive) in the test with UACC-62 melanoma; 79.1% (inactive) and 97.2% (inactive) in the test with SK-MEL-2 melanoma; 77.9% (inactive) and 46% (inactive) with EKVX NSCLC; 72.1% (inactive) and 75.1% (inactive) in the test on SN12C renal; 39.7% (inactive) and 44.7% (inactive) with UO-31 renal. Further, the growth in the test with TK-10 renal was 87.5% (inactive) and 73.4% (inactive); in the test with ACHN renal, 55.8% (inactive) and 49% (inactive); with CAKI-1 renal, 34.5% (inactive) and -32% (active); with A498 renal it was 108% (inactive) and 39.3% (inactive); with CCRF-CEM leukemia, 52.9% (inactive) and 57.2% (inactive); in the test with MOLT-4 leukemia, 41.7% (inactive) and 61.7% (inactive).
As to `Cc1ccc(-c2noc(CC(=O)c3ccc([N+](=O)[O-])cc3)n2)cc1`, the growth in the test with HCT-15 colon is 98.3% (inactive); with HT29 colon it was 101% (inactive); with SNB-75 CNS, 94.6% (inactive); with SNB-19 CNS, 106% (inactive); in the test on U251 CNS, 96.8% (inactive); with PC-3 prostate, 98.6% (inactive). Further, the growth in the test on SK-MEL-5 melanoma was 91.6% (inactive); in the test on UACC-62 melanoma, 91.1% (inactive); with SK-MEL-28 melanoma it was 105% (inactive); with SK-MEL-2 melanoma, 110% (inactive); with EKVX NSCLC, 95.9% (inactive); in the test on SN12C renal, 94.1% (inactive). Also, the growth in the test on UO-31 renal was 89.6% (inactive); in the test with TK-10 renal it was 115% (inactive); in the test with ACHN renal, 103% (inactive); in the test on CAKI-1 renal it was 97.1% (inactive); in the test on A498 renal it was 86.7% (inactive); in the test on CCRF-CEM leukemia, 96.7% (inactive). Further, the growth in the test with MOLT-4 leukemia was 90.5% (inactive).
Take `Nc1nc2ncc(CNc3ccc(C(=O)N[C@@H](CCc4nn[nH]n4)C(=O)O)cc3)nc2c(=O)[nH]1`: the growth in the test on HCT-15 colon is 104% (inactive) and 103% (inactive); in the test on HT29 colon, 104% (inactive) and 92.3% (inactive); in the test with SNB-75 CNS, 87.4% (inactive) and 97.4% (inactive); with SNB-19 CNS it was 107% (inactive) and 95.6% (inactive); in the test with U251 CNS it was 99.8% (inactive) and 91.4% (inactive); with PC-3 prostate it was 101% (inactive) and 85.3% (inactive). Further, the growth in the test on SK-MEL-5 melanoma was 101% (inactive) and 96.7% (inactive); in the test with UACC-62 melanoma, 97.3% (inactive) and 94.5% (inactive); with SK-MEL-28 melanoma it was 97.5% (inactive) and 110% (inactive); in the test on SK-MEL-2 melanoma, 105% (inactive) and 104% (inactive); in the test with EKVX NSCLC, 96.1% (inactive) and 106% (inactive); in the test with SN12C renal, 109% (inactive) and 98.2% (inactive). In addition, the growth in the test with UO-31 renal was 89.7% (inactive) and 89.8% (inactive); with TK-10 renal it was 111% (inactive) and 109% (inactive); in the test on ACHN renal, 92.2% (inactive) and 104% (inactive); with CAKI-1 renal it was 93% (inactive) and 101% (inactive); in the test on A498 renal, 105% (inactive) and 92.2% (inactive); with CCRF-CEM leukemia, 108% (inactive) and 94.5% (inactive). The growth in the test on MOLT-4 leukemia was 95.6% (inactive).
